# Source: PubChem BioAssay (several laboratories)
# Mtb bLac sens = beta-lactam sensitization of Mtb H37Rv; M. tuberculosis H37Rv growth with meropenem, percent inhibition; inhibition, % at 25 µM; 0.27% of 330,000 active; call rule not given here;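 further: growth measured after seven days incubation then overnight dye step; 0% = bacteria only wells and 100% = bacteria with antibiotic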
# GDH-TPI counter = counter-screen for M. tuberculosis FBA inhibitors: GDH-TPI coupled enzymes. GDH-TPI coupled enzyme counterscreen, NADH absorbance. inhibition, % at 4.8 µM. 1.2% of 360,000 active. AID 588335;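 further: 0% = DMSO wells and 100% = wells lacking the enzyme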
# MazEF act = MazEF (E. coli) toxin RNase activation | 0.32% of 350,000 active | FAM/BHQ RNA-DNA oligo cleavage fluorescence, 5 h | P0AE70 | activation, % at 20 µM; in the data active means activation above about 50%
# CCHFV vOTU inh = CCHFV vOTU protease inhibition | Pep-AMC fluorescence | inhibition, % at 11.5 µM | 0.55% of 370,000 active | AID 651958; further: 0% = vehicle wells with enzyme and 100% = no enzyme wells
# Mtb FBA inh = inhibits M. tuberculosis FBA enzyme; P9WQA3; purified M. tuberculosis FBA, fluorescence read-out; inhibition, % at 1 µM; 2.3% of 360,000 active; AID 588726; in the data active means inhibition above about 27%;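 further: 0% = vehicle and 100% = reference inhibitor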
# Target sequence (P9WQA3 whole entry, looked up): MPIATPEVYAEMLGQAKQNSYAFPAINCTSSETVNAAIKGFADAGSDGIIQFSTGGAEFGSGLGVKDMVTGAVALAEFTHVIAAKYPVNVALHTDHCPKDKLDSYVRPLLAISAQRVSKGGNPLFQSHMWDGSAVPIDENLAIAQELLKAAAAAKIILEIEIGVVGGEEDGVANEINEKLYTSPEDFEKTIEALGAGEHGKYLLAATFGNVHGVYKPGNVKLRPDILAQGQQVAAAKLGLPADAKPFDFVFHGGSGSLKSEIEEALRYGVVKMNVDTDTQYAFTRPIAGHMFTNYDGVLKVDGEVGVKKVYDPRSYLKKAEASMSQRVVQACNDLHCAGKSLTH
# * marks the source's active call; other numbers are inactive results; ? = inconclusive; nt = no result given; + = active, no number. Sampled rows, rich in hits. Any-hit rate of the full collection: about 4%. Unless noted, no stated cut-off is given here; in the data, active means inhibition above about 30%; inactive means the rest.
SMILES,Mtb bLac sens,GDH-TPI counter,MazEF act,CCHFV vOTU inh,Mtb FBA inh
Cc1cc(F)ccc1-c1cc(C(=O)NCc2cc(C(F)(F)F)cc(C(F)(F)F)c2)[nH]n1,nt,4,nt,0,-4
COC(=O)[C@]12CCCCC=C1N(Cc1ccc(OC)cc1)C(=O)[C@@H]2CC(=O)NCCCCc1ccccc1,nt,nt,nt,7,nt
O=C(Nc1cc(S(=O)(=O)N2CCOCC2)ccc1N1CCCCC1)c1ccccc1Br,2,-2,4,0,1
O=C(Nc1ccc2oc(-c3ccccc3)nc2c1)C1CCCO1 (centres undefined),5,12,7,-68,+
O=C(Cn1c2c(c(-c3ccccc3Cl)cc1=O)CCC2)NCCCN1CCOCC1,-6,31*,6,-7,15
Cc1ccc(C(=O)NCCn2c(N)c(C#N)c3nc4ccccc4nc32)cc1,?,10,-8,-209,161*
Nc1ccccc1/C=C/c1ccccc1N,nt,27,0,-301,146*
O=P(c1ccccc1)(c1ccccc1)c1nc(-c2ccccc2)oc1NCc1ccccc1,-4,1,0,4,4
CC(=O)/C(N=Nc1cc(C)ccc1O)=C(\C)O,0,7,105*,8,-5
O=C(NCc1ccco1)c1nc2c(nnn2Cc2cccc(Cl)c2)c(=O)[nH]1,5,8,-3,21,0
Cc1cc(=O)oc2c3c(cc(OCC(=O)N[C@@H](Cc4ccccc4)C(=O)O)c12)OC(C)(C)CC3,0,22,-15,-168,+
COc1ccc(CCNC(=O)c2cc3c(=O)n4ccccc4nc3n(C3CCCCC3)c2=N)cc1OC,-3,-5,7,-3,2
COc1ccc(CN(C)CC(O)COc2ccc(C(=O)c3ccccc3)cc2)c(OC)c1OC (centres undefined),90,10,-21,3,0
O=C(NC1CCCCN(Cc2cccc(C(F)(F)F)c2)C1=O)c1ccc(F)cc1 (centres undefined),nt,nt,nt,1,nt
COc1ccc(/C=N\n2nnc3ccccc32)cc1,-3,51*,-3,13,8
Cc1ccsc1/C=C(\CC(=O)O)c1nc2ccccc2o1,4,44*,0,16,3
CCN(CC)CCNc1ncnc2c1sc1nc(N3CCOCC3)c3c(c12)CC(C)(C)SC3,7,34*,22,-3,7
Cn1c(/C=C/c2ccc(Cl)cc2)nc2ccccc2c1=O,nt,37*,15,-3,0
NC(=S)N=Nc1c(O)[nH]c2ccc(F)cc12,4,28,7,13,0
C/C(=N\NC(=O)CSc1nc2ccccc2s1)c1ccco1,72,6,4,-1,0
COc1cc(C(=O)NCC(=O)N/N=C/c2ccc(-c3ccc([N+](=O)[O-])cc3)o2)cc(OC)c1OC,98,15,6,11,-12
N#Cc1nc(-c2cccs2)oc1NCc1ccc2c(c1)OCO2,-2,27,7,-40,112*
COc1cc(/C=C2\SC(N)=NC2=O)ccc1O,-2,39*,-25,-5,-8
COCCNC(=S)N/N=C(\C)c1ccc(Cl)s1,94,45*,2,4,1
O=C(N/N=C/C(Cl)=C/c1ccccc1)c1ccco1,-2,35*,8,11,-10
SMILES,Mtb bLac sens,GDH-TPI counter,MazEF act,CCHFV vOTU inh,Mtb FBA inh
CC(=O)Nc1ccc(C2=NN(c3ccccc3)C(c3cccs3)C2)cc1 (centres undefined),5,7,5,-18,189*
COc1ccc(/C=C/C(=O)c2ccc(O)cc2)cc1CN1CCOCC1,-1,24,-16,5,1
C=CCN1C(=O)[C@@H](CC(=O)NCc2cccc3ccccc23)[C@]2(C(=O)OCC)CCCCC/C=C/12,nt,nt,nt,19,nt
COc1cc(/C=N/n2nnnc2N)ccc1O,-2,44*,4,-1,2
CN1/C(=C\C=N\NC(=O)c2cccnc2)C(C)(C)c2ccccc21,86,4,3,-6,0
COc1ccc(NC2CCCN(C(=O)CCc3ccncc3)C2)cc1OC (centres undefined),-2,8,-7,27,0
CC(=O)Nc1ccc(S(=O)(=O)Nc2cc(C)cn(Cc3ccccc3)c2=O)cc1,-11,8,-11,nt,70*
O=C(c1ccncc1)N1CC[C@H]2[C@H](CCCN2Cc2ccccc2)C1,nt,nt,nt,-3,nt
CCCCCN1CCCCC(NC(=O)c2cccc(C(F)(F)F)c2)C1=O (centres undefined),nt,nt,nt,15,nt
